About 83,000 compounds went through this panel and 20% of them were active in at least one assay; those are over-represented in the sample as a whole.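 Compound tested at a single concentration for 48 hours in 96-well plates; a percent growth value below 10 was scored as active.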 Values without a mark were called inactive. Active and inactive are the calls of the source.
These molecules were tested on HOP-92 NSCLC (assay: NCI-60 one-dose screen, 48 h (100 = growth as untreated, 0 = no growth, -100 = all killed)). Conditions: 10 µM unless noted.
Procedure: Growth inhibition of the HOP-92 human Non-Small Cell Lung tumor cell line is measured as a screen for anti-cancer activity. Cells are grown in 96 well plates and exposed to the test compound for 48 hours. Compounds are tested at a single concentration, which is 10^-5 M for most compounds. The reported endpoint is percent growth (GI% or GIPRCNT), where numbers from 0 - 100% represent growth inhibition, and numbers from -100% - 0 represent cell death. For example, a value of 40 represents 60% growth inhibition. A value of 0 means no net growth occurred over the course of the experiment. A value of -40 indicates 40% of cells at the beginning of the experiment died by the end of the experiment. A value of -100 means all cells are dead at the end of the experiment.
NCI-60 Human Tumor Cell Lines Screen was performed using the standard one-dose NCI protocol, which is described in more detail at https://dtp.cancer.gov/discovery_development/nci-60/default.htm.
Compounds with GIPRCNT values below 10 were considered active. Activity score was based on GIPRCNT using the following formula: […]
Score is 0 for GIPRCNT values of 100 or above, 50 for GIPRCNT values of 0, and 100 for GIPRCNT values of -100.

In order of falling growth:
1. COc1ccc2nc(-c3ccc(OC)c(OC)c3)cc(-c3nnc(SCC(=O)Nc4ccc(C(C)=O)cc4)o3)c2c1  116%
2. CC(C)Cc1cc(CNC(=O)C2[C@H]3CN(C(=O)c4ccccc4)C[C@@H]23)nn1-c1ccccc1 (stereo not given in full)  115%
3. O=C1CC23OC4ON=C(Br)C4C2C(O)c2ccccc2N13 (stereo not given)  107%
4. O=C(O)COc1ccc2c(=O)c3sc4c(=O)c5ccccc5c(=O)c4c3c(=O)c2c1  104%
5. O=C(Nc1cc(=O)[nH]c(=O)[nH]1)C(Cl)Cl  98.8%
6. O=S(=O)(Nc1nccs1)c1ccc(Nc2nc(-c3ccncc3)cs2)cc1  96.9%
7. COc1cc(/C=C/CO)cc(OC)c1O[C@@H]1O[C@H](CO)[C@@H](O)[C@H](O)[C@H]1O  94%
8. CO[C@@]12C=C[C@@]34CCC(=O)N3c3ccccc3[C@@H](O1)C4C2  93%
9. Cc1cccc2nc3c(n12)C(=O)C(=O)c1ccccc1-3  92.6%
10. CCOCc1cc(C(C)(C)C)ccc1O  92.3%
11. COc1ccccc1Nc1nnc(-c2ccc(Cl)cc2)o1  91.1%
12. C=CCn1c(SCC(=O)Nc2ccc(C(=O)/C=C/c3ccc(Cl)cc3)cc2)nnc1-c1cc(OC)c(OC)c(OC)c1  89.2%
13. CCN(CC)c1ccc2c(c1)Oc1nc(N)c(C#N)c(N)c1C2Sc1ccc(OC)cc1 (stereo not given)  88.3%
14. Cc1cccc(C)c1NCc1nnc(-c2ccc(O)cc2)o1  88.3%
15. Cc1nnc(/N=C2\NC(=O)/C(=C/c3ccc(N(C)C)cc3)S2)s1  85.1%
16. Cc1nc2sc(C(=O)Nc3ccccc3Cl)c(N)c2cc1C(C)O (stereo not given)  83.3%
17. COc1ccc(-c2cn(-c3ccc(Cl)cc3)c(=S)[nH]2)cc1OC  81.8%
18. C/C(=N\NC(=O)c1ccncc1)c1ccc(N)cc1  80.6%
19. CCOC(=O)/C=C1\SC(=Nc2ccc(C#N)cc2)N(CCN2C(=O)/C(=C/C(=O)OCC)SC2=Nc2ccc(C#N)cc2)C1=O  80.4%
20. CC(=O)c1cc2c(N)c(C(=O)Nc3ccccn3)sc2nc1C  75.2%
21. O=[N+]([O-])c1ccc(Oc2ccc(-c3ccccc3)cc2)cc1  74.3%
22. Cc1nc2sc(C(=O)Nc3ccccc3)c(N)c2cc1C(C)O (stereo not given)  73%
23. COC(=O)c1nc(-c2ccccc2)oc1S(=O)(=O)n1nc(-c2ccccc2)cc1N  72.1%
24. O=c1[nH]c(-c2cccc(F)c2)cc2cc(F)ccc12  70.7%
25. O=C1Nc2ccccc2C12C=C(c1ccccc1)Nc1c2c(-c2ccccc2)nn1-c1ccccc1 (stereo not given)  66.4%
26. O=C1C(Cl)=C(Nc2ccc3c(c2NC2=C(Cl)C(=O)c4ccccc4C2=O)C(=O)c2ccccc2C3=O)C(=O)c2ccccc21  61.4%
27. COc1ccc2nc(-c3ccc(Cl)cc3)cc(-c3nnc(SC/C(=N/O)c4ccccc4)o3)c2c1  60.7%
28. C=C(C)[C@@H]1CC[C@]2(C(=O)NCCCO)CC[C@]3(C)[C@H](CC[C@@H]4[C@@]5(C)CCCNC(C)(C)[C@@H]5CC[C@]43C)[C@@H]12  58.1%
29. Oc1ccc(CNNc2ccnc3c(O)cccc23)c2cccnc12  54.3%
30. COc1cc(C2=NN(C=O)C(c3cccc(Nc4ccnc5cc(C(F)(F)F)ccc45)c3)C2)cc(OC)c1OC (stereo not given)  29.1%
31. COc1ccccc1N1CCN(CCCOc2ccc(C(=O)/C=C3/C(=O)Nc4ccccc43)cc2)CC1  18.2%
32. COc1ccccc1C(=O)/C=C/c1cc2cccc(OC)c2[nH]c1=O  10.6%

In the case of `CCN1CCN(c2ccc(NC(=O)Nc3nc4ccc(-c5ccccc5OC)cc4s3)cc2)CC1`, the growth is reported as 2.16% (active).
For `COc1ccccc1-c1ccc2nc(NC(=O)Nc3cc(C(F)(F)F)cc(C(F)(F)F)c3)sc2c1`, the growth was -8.46% (active).
`Nc1ccccc1NC(=O)c1ccc(CSc2nc(N3CCOCC3)c3cccn3n2)cc1` was tested, and the growth was -6.72% (active).
With `COc1ccc(-c2cc(-c3nnc(SCC(=O)Nc4ccc(C(C)=O)cc4)o3)c3ccccc3n2)cc1` the growth was -10.1% (active).
In the case of `COc1ccc2[nH]c(=O)c(/C=C/C(=O)c3ccccc3OC)cc2c1`, the growth is reported as -12% (active).
With `CN1CC=C(c2cc(NC(=O)Nc3ccc(Oc4ccnc(NC(=O)C5CC5)c4)c(F)c3)cc(C(F)(F)F)c2)CC1` the growth was -17% (active).
With `C[C@H]1[C@H](C)CC[C@]2(C(=O)OCCOCCOCC[P+](c3ccccc3)(c3ccccc3)c3ccccc3)CC[C@]3(C)C(=CC[C@@H]4[C@@]5(C)CC[C@H](OC(=O)C(Cl)Cl)C(C)(C)[C@@H]5CC[C@]43C)[C@H]12` the growth was -26.6% (active).
In the case of `C=C(C)[C@@H]1CC[C@]2(C(=O)OCCOCCOCC[P+](c3ccccc3)(c3ccccc3)c3ccccc3)CC[C@]3(C)[C@H](CC[C@@H]4[C@@]5(C)CC[C@H](C)C(C)(C)[C@@H]5CC[C@]43C)[C@@H]12`, the growth is reported as -83.3% (active).

— PubChem BioAssay (NCI)
